Molecules are shown by their SMILES. Activity calls are given as the source filed them. No stated cut-off is given here; in the data, active means inhibition of mean fluorescence above about 33%; inactive means the rest.

A short description of the assay: quorum sensing inhibitors in bacterial reporter, SAR follow-up, flow cytometry, SAR analogs (AID 1014).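 Further: Staphylococcus aureus RN6390 with RNAIII-GFP reporter stimulated by AIP; bacteria incubated with compound for 3 hours at 37 °C.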 The settings on record: at 20 µM, stronger effect = higher value; inhibition of percent positive cells: flow cytometry fluorescence, measured here: percent reporter-positive cells.
For the molecule `Cc1cc(C)nc(Nc2ccc(Br)cc2C(=O)O)n1`, the inhibition of mean fluorescence was 17.1% (inactive) and the inhibition of percent positive cells worked out at 0.6%.
The like results for `COc1ccccc1N1CCN(C(CNC(=O)c2ccc(F)cc2)c2cccnc2)CC1` (stereo not drawn) were, in that order, 6.4% (inactive) and -1.7%.
On to `CCN1CCN(C(CNC(=O)c2ccc(F)cc2)c2cccnc2)CC1` (stereo not drawn), for which the inhibition of mean fluorescence was -8.8% (inactive) and the inhibition of percent positive cells was -0.6%.
Take `CC(=O)c1cc2c(O)c(O)ccc2o1`: the inhibition of percent positive cells was -0.1% and the inhibition of mean fluorescence is 17.9% (inactive).
The like results for `O=C(NCC(c1cccnc1)N1CCN(Cc2ccccc2)CC1)c1ccccc1` (stereo not drawn) were, in that order, -0.4% and 12.3% (inactive).
The like results for `O=C(NCC(c1cccnc1)N1CCN(c2ccccc2F)CC1)c1cccs1` (stereo not drawn) were, in that order, -0.4% and 19.5% (inactive).
For `O=C(Nc1ccc2c(c1)OCO2)C(c1ccccc1)N1CCC(Cc2ccccc2)CC1` (stereo not drawn), the inhibition of percent positive cells was 4.2% and the inhibition of mean fluorescence is 63% (active).
The matching figures for `COc1cc(Nc2cc(C)nc3nc(C)nn23)c(C(=O)O)cc1OC`: 0.5% and -11.6% (inactive).
The like results for `COC(=O)c1c(C)oc2cc(Br)c(O)cc12` were, in that order, -1% and -18% (inactive).
The matching figures for `CCOC(=O)C1=C(c2ccccc2)NC(SCC(=O)Nc2sc3c(c2C(=O)OCC)CCCC3)=C(C#N)C1c1ccco1` (stereo not drawn): 0.1% and -27.4% (inactive).
For the molecule `CCCCc1oc2ccccc2c1C(=O)c1ccc(O)cc1`, the inhibition of percent positive cells is 43.2% and the inhibition of mean fluorescence is 84.9% (active).
Consider `CC(=O)c1c(C)oc2c1cc(O)c1ccccc12`, for which the inhibition of mean fluorescence was 9.1% (inactive) and the inhibition of percent positive cells is -0.2%.
The like results for `NC1=NC(=O)CC(C(=O)Nc2cccc3ccccc23)S1` (stereo not drawn) were, in that order, 20.2% (inactive) and 1.5%.
With `CC(=O)c1ccc(Nc2nc3c(S(=O)(=O)c4ccccc4)nnn3c3ccccc23)cc1`, the inhibition of percent positive cells was 0.1% and the inhibition of mean fluorescence was 11.9% (inactive).
The like results for `COc1ccc(Nc2nc3c(S(=O)(=O)c4ccc(F)cc4)nnn3c3ccccc23)cc1` were, in that order, -1.1% and -28.2% (inactive).
The matching figures for `COc1ccc(C(=O)NCC(c2cccnc2)N2CCN(c3ccccc3F)CC2)cc1` (stereo not drawn): -0.9% and -7.6% (inactive).
Consider `O=C(O)c1ccccc1Nc1ccccc1C(=O)O`, for which the inhibition of percent positive cells was -0.5% and the inhibition of mean fluorescence was 5.8% (inactive).
The matching figures for `CC1CCN(CCC(=O)Nc2ccc3c(c2)OCO3)CC1`: 1.6% and 10% (inactive).
The matching figures for `COc1ccc(S(=O)(=O)c2n[nH]n3c2nc(=O)c2ccccc23)cc1`: -1.8% and 34.1% (active).
The matching figures for `O=C(NCCN1CCN(c2ccccc2)CC1)c1ccccc1F`: -1.5% and -12.3% (inactive).
Regarding `COc1ccc(NC(=O)C(c2cc3c(cc2[N+](=O)[O-])OCO3)N2CCN(C=O)CC2)cc1` (stereo not drawn), the inhibition of percent positive cells was 0% and the inhibition of mean fluorescence was -23.1% (inactive).
The matching figures for `CC(C)c1ccc(NC(=O)C(c2ccc3c(c2)OCO3)N2CCOCC2)cc1` (stereo not drawn): -0.1% and 2.7% (inactive).
The matching figures for `COc1ccc(C(=O)NCC(c2cccnc2)N2CCN(c3ccc(F)cc3)CC2)cc1` (stereo not drawn): -0.3% and -13.4% (inactive).
The matching figures for `CC1CC(C)CN(C(C(=O)Nc2ccc(C(C)C)cc2)c2cc3c(cc2[N+](=O)[O-])OCO3)C1` (stereo not drawn): -0.1% and -12.5% (inactive).
Turning to `COc1ccc(Nc2nc3c(S(=O)(=O)c4ccc(Br)cc4)nnn3c3ccccc23)cc1`, the inhibition of percent positive cells was -0.8% and the inhibition of mean fluorescence is 2.8% (inactive).
The matching figures for `CC(=O)Nc1ccc(Nc2nc3c(S(=O)(=O)c4ccc(C(C)C)cc4)nnn3c3ccccc23)cc1`: 0.4% and 13.8% (inactive).
The like results for `CC1CN(CCC(=O)Nc2ccc3c(c2)OCO3)CC(C)O1` (stereo not drawn) were, in that order, -1.3% and 14% (inactive).
The matching figures for `CCc1ccc(Nc2nc3c(S(=O)(=O)c4ccc(C(C)C)cc4)nnn3c3ccccc23)cc1`: -1.1% and 6.9% (inactive).
Take `CC(C)c1ccc(NC(=O)C(c2ccc3c(c2)OCO3)N2CCCCC2)cc1` (stereo not drawn): the inhibition of mean fluorescence is 36.4% (active) and the inhibition of percent positive cells was -0.7%.
The like results for `COc1ccc(C(=O)N2CCC(C(=O)Nc3ccc4c(c3)OCO4)CC2)cc1` were, in that order, -3.1% (inactive) and 0%.
The matching figures for `O=C(O)c1ccccc1NC(c1ccccc1)c1ccc(Cl)cc1` (stereo not drawn): 59.8% (active) and 0.2%.
The matching figures for `O=C(CCN1CCN(c2ccccc2)CC1)Nc1ccc2c(c1)OCO2`: 5.8% (inactive) and 1.3%.
In the case of `O=C(Nc1ccc2c(c1)OCO2)C(c1ccc(Cl)cc1)N1CCC2(CC1)OCCO2` (stereo not drawn), the inhibition of mean fluorescence was -0.5% (inactive) and the inhibition of percent positive cells is -0.8%.
The like results for `N#Cc1c(NC(=O)COc2ccccc2)sc2c1CCCC2` were, in that order, -5% (inactive) and 2.5%.
For the molecule `CC1CCN(C(C(=O)Nc2ccc3c(c2)OCO3)c2ccccc2)CC1` (stereo not drawn), the inhibition of percent positive cells was -0.7% and the inhibition of mean fluorescence is 32.4% (active).
The matching figures for `COc1c(F)c(F)c(C(=O)O)c(Nc2cccc(C)c2)c1F`: -1.3% and -11.5% (inactive).
The matching figures for `Cc1ccc(N=C2NC(=O)CC(C(=O)Nc3cccc4ccccc34)S2)cc1` (stereo not drawn): -0.7% and -4.5% (inactive).
The matching figures for `COc1c(F)c(F)c(C(=O)O)c(Nc2ccccc2C)c1F`: -0.2% and 9.6% (inactive).
On to `COc1cccc(C(=O)NCC(c2cccnc2)N2CCN(c3ccc(F)cc3)CC2)c1` (stereo not drawn), for which the inhibition of percent positive cells stood at 0% and the inhibition of mean fluorescence is 8.6% (inactive).

These data come from PubChem BioAssay AID1014 (NMMLSC, 2008).
